IL-1B inflam inh: qHTS for Inhibitors of Inflammasome Signaling: IL-1-beta AlphaLISA Primary Screen | actives 4.7% (n = 360,000) | THP-1 LPS/ATP IL-1B secretion, AlphaLISA, 16 h; active compounds read low | activity change, % at 57.5 µM; in the data active = activity change below about -50%; inconclusive = mostly about -30% to -49%
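Secreted IL-1B measured by AlphaLISA bead assay after 16 h compound exposure of THP-1 cells; compounds (final up to 57.5 uM) added 1 h before LPS (250 ng/mL) and ATP (1.25 mM) stimulation; lower signal means less secretion.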
HT1080 IDH1KD tx: qHTS for induction of synthetic lethality in tumor cells producing 2HG: qHTS for the HT-1080-IDH1KD cell line; HT-1080 IDH1 knockdown viability, ATP luminescence, 48 h; Potency, µM (series often up to 46.1 µM), usual class: cytotoxic; actives 2% (n = 360,000)
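In this qHTS, HT-1080 cells depleted of IDH1 are exposed for 48 h at 37 °C to compound titrations. Toxicity is scored from CellTiter-Glo luminescence, with DMSO as full viability and medium alone as none.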
DT40 TDP1 CPT: qHTS for Inhibitors of human tyrosyl-DNA phosphodiesterase 1 (TDP1): qHTS in cells in presence of CPT; Potency, µM (doses to about 46.2 µM), usual class: inhibitors; actives 12% (n = 420,000); chicken DT40 Tdp1-/-;hTDP1 cells + 20 nM CPT, ATP luminescence, 48 h; AID 686979, 2013; note: nearly all actives have a fitted effect of over 55% in size
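Chicken DT40 Tdp1-/- cells stably complemented with human TDP1 were seeded at 400 cells/well in medium containing 20 nM camptothecin, exposed to pin-transferred compounds, and grown at 37 °C for at least 48 hr. Viability was read as ATP luminescence.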
DT40 TDP1 no CPT: qHTS for Inhibitors of human tyrosyl-DNA phosphodiesterase 1 (TDP1): qHTS in cells in absence of CPT; DT40 Tdp1-/- hTDP1 cells, no CPT, ATP luminescence, 48 h; Potency, µM (doses to about 46.2 µM), usual class: inhibitors; actives 15% (n = 420,000); AID 686978, 2013; note: nearly all actives have a fitted effect of over 55% in size
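Stably hTDP1-transfected Tdp1-null chicken DT40 cells were treated with library compounds minus camptothecin and grown for at least 48 hr at 37 °C, after which cellular ATP was quantified by luminescence.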
HT1080-NT tox: qHTS for induction of synthetic lethality in tumor cells producing 2HG: qHTS for the HT-1080-NT fibrosarcoma cell line; Potency, µM (titrated, usually from 46.1 µM), most hits filed as cytotoxic; AID 686970, 2013; actives 1.6% (n = 360,000); HT-1080-NT fibrosarcoma viability, CellTiter-Glo ATP luminescence, 48 h;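 note: NT is the 2HG producing partner of a matched IDH1 knockdown line; nearly all actives have a fitted effect of over 55% in size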
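Viability by CellTiter-Glo luminescence after 48 h compound exposure at 37C of HT-1080-NT cells (750/well, RPMI, 5% FBS). % activity scaled between DMSO wells and medium-only wells, then curve-fitted and categorized by curve class.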
ELG1 repair inh: qHTS screen for small molecules that inhibit ELG1-dependent DNA repair in human embryonic kidney (HEK293T) cells expressing luciferase-tagged ELG1; HEK293T ELG1-luciferase reporter, luminescence, 16 h; DNA damage induced by 5-fluorouridine; Potency, µM (series often up to 46.1 µM), most hits filed as inhibitors; actives 2.3% (n = 330,000); AID 504467, 2011; note: nearly all actives have a fitted effect of over 55% in size
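DMSO vehicle served as the neutral condition. Each well held 2,000 cells given 5-fluorouridine plus compound; after 16 hr at 37 °C/5% CO2, ONE-Glo was added and luciferase measured 30 min later.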
Hits are given with their value; . = inactive; ? = inconclusive; / = no result shown; [ ] = dose if it differs, or a comment. Shown are actives, neighbours in structure and some others; about 19% of the full set was active somewhere. Unless noted, calls come from the whole dose curve; as a rule, active = well fitted curve in the direction sought with a large enough effect; inconclusive = small, poorly fitted or top-dose-only effect, or another doubt; inactive = no such curve, though single readings can be large; an effect the other way counts as inactive or inconclusive.

SMILES	IL-1B inflam inh	HT1080 IDH1KD tx	DT40 TDP1 CPT	DT40 TDP1 no CPT	HT1080-NT tox	ELG1 repair inh
CCOC(CCn1ccc(O)c(Cc2ccc(Cl)cc2)c1=O)OCC	.	.	.	.	.	?
COc1cccc(S(=O)(=O)NCC(=O)Nc2ccc(C(C)(C)C)cc2)c1	-60	.	?	?	.	.
CCc1nc2ccc(C(=O)N(C)Cc3ccco3)cn2c1N(C)Cc1ccc(OC)cc1	?	.	?	?	.	/
CCOc1ncccc1C(=O)N1CCN(S(=O)(=O)c2ccc3c(c2)OCCO3)CC1	.	.	.	?	.	.
Cc1ccc(-c2nc3ccccc3[nH]2)cc1NC(=S)NC(=O)c1ccccc1Br	-56.2	.	?	14.6µM	.	?
COc1cccc(CSc2nc3ccccc3cc2C=O)c1	.	21µM	1.2µM	1µM	18µM	?
O=C(Cn1cc(SCc2ccc(Br)cc2)c2ccccc21)N1CCCCC1	/	/	?	16µM	/	/
Fc1ccc(NC(=S)NN=Cc2ccccc2Cl)cc1	.	.	2.3µM	3.3µM	.	/
COc1ccccc1C(=O)N[C@@H]1c2ccccc2C2(CCN(C(=O)c3ccnn3C)CC2)[C@H]1OC	/	/	.[9.04 µM]	?	/	/
CC(=O)N1CCC[C@H]1C(=O)NCC1Cc2cc(-c3cccc(OC(F)(F)F)c3)ccc2O1 (stereo not given in full)	/	/	?	16µM	/	/
COCCCNC(=O)CSc1nc2cc3c(cc2c(=O)n1CCCCCC(=O)NCc1ccc2c(c1)OCO2)OCO3	/	/	.	.	/	/
O=C(CCCn1nnnc1CN1CCOCC1)N1CCC(c2ccc(F)cc2)C1 (stereo not given)	?	?	.	?	?	.
C[C@@H]1CN([C@H](C)CO)C(=O)c2cc(C#CC(C)(C)O)cnc2O[C@@H]1CN(C)C(=O)C1CC1	.	.	.	.	.	/
CCOC(=O)Cc1csc(SCC(=O)Nc2cccc(Cl)c2)n1	.	.[9.24 µM]	?	15µM	.	?
CC(=O)NC(C)(c1ccccc1)c1nc(-c2cccc(F)c2)cs1 (stereo not given)	/	.	29µM	?	.	/
CS(=O)(=O)N(CC(=O)Nc1ccc(F)c(F)c1)c1cccc([N+](=O)[O-])c1	?	.	.	.	.	.
O=C1/C(=C/c2ccccc2[N+](=O)[O-])COc2ccccc21	-104	18µM	2.6µM	?	8.2µM	?
Cc1ccc(NC(=O)CSc2nc3ccccc3nc2N2CCOCC2)cc1	.	.	?	16µM	?	?
CC(C)(C)C(=O)N1CCN(c2ncnc3scc(-c4ccccc4)c23)CC1	-56	?	?	?	.	?
O=C(Cn1cc(SCc2c(F)cccc2Cl)c2ccccc21)N1CCCCCC1	/	/	23µM	?	/	/
O=C(N/N=C/c1ccccc1O)C1CC(=O)N(c2ccc(Cl)cc2)C1 (stereo not given)	.	3.3µM	7.3µM	3.7µM	?	?
CCNC(=S)N(CCc1c(C)[nH]c2ccccc12)Cc1cccnc1	.	.	?	?	.	.
CCOc1ccccc1NC(=O)COc1coc(CN2CCc3ccccc3C2)cc1=O	.	.	?	13µM	.	?
COc1c(S(=O)(=O)N2CCN(C)CC2)ccc(Cl)c1Cl	.	.	.	.	.	.
N#CC(C#N)=C1c2cc(S(=O)(=O)NCCO)ccc2-c2ccc(S(=O)(=O)NCCO)cc21	?	.	13µM	?	.	.

From PubChem
